# Source: PubChem
# Only some compounds are listed: those with a hit (about 5.2% of all), similar ones and a draw of the others.
# Tau FP inhib: qHTS for Inhibitors of Tau Fibril Formation, Fluorescence Polarization. K18 P301L tau heparin fibrillization, Alexa594 FP, 6 h. Potency, µM (doses to about 57.7 µM), without a hit: at the highest dose activity, negative = inhibition, usual class: inhibitors. 280,000 tested, 0.39% active; also: potency is read from the fitted curve at half-maximal effect; nearly all actives have a fitted effect of over 55% in size
# Target sequence (P10636 561-689 P618L limits assumed): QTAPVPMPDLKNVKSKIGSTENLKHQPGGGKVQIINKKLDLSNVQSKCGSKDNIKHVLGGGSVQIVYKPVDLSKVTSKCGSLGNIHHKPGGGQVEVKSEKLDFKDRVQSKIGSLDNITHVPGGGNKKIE
#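 Quantitative HTS format: compounds meet 15 uM recombinant K18 P301L tau and Alexa 594-tau tracer in 100 mM sodium acetate pH 7; 20 uM heparin triggers fibrillization at 37 C over 6 hr; FP gives the signal.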
# Tau fluor counter: Counterscreen qHTS for Inhibitors of Tau Fibril Formation, Fluorescence Polarization | AID 1463, 2008 | Potency, µM (titrated, usually from 57.7 µM), without a hit: at the top dose activity change, negative = decrease | tau K18 P301L Alexa594 fluorescence, heparin fibrillization | 280,000 tested, 0.93% active; also: potency is read from the fitted curve at half-maximal effect; nearly all actives have a fitted effect of over 55% in size
#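 Human tau K18 P301L (15 uM unlabeled, 0.24 uM Alexa 594-labeled) in 100 mM sodium acetate pH 7 with 20 uM heparin, 6 hr at 37 C. ThT 30 uM added, 1 hr ambient; Alexa 594 FP and total fluorescence read at 555/632 nm.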
# Tau fibril ThT: qHTS for Inhibitors of Tau Fibril Formation, Thioflavin T Binding; Microtubule-associated protein tau (Homo sapiens), P10636; recombinant tau K18 P301L, heparin-induced fibrillization, ThT fluorescence; Potency, µM (highest dose often 57.4 µM), for the others: at the top dose activity, negative = inhibition, actives largely listed as inhibitors; 270,000 tested, 2.1% active; AID 1460, 2008; also: potency is read from the fitted curve at half-maximal effect; nearly all actives have a fitted effect of over 55% in size
#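 Using a mix of unlabeled (15 uM) and Alexa 594-labeled (0.24 uM) tau K18 P301L, heparin-triggered fibrillization over 6 hr at 37 C was scored by ThT fluorescence.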
# Sfp PPTase inh: qHTS Assay for Inhibitors of Bacillus subtilis Sfp phosphopantetheinyl transferase (PPTase) | Potency, µM, for the others: largest response in the series, negative = inhibition, hits mostly inhibitors | 4'-phosphopantetheinyl transferase ffp (Bacillus subtilis), Q9F4F7 | 310,000 tested, 3.5% active | Biochemical Sfp PPTase activity, qHTS | AID 1490, 2009;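 also: the enzyme is Sfp with the accession as filed and its product quenches rhodamine fluorescence; potency is read from the fitted curve at half-maximal effect; 0% = enzyme reaction without inhibitor and -100% = no enzyme wells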
#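 Fluorescence-quenching assay with 15 nM Sfp, 5 uM rhodamine-CoA and 12.5 uM BHQ-2-labelled ybbR peptide in pH 7.6 Hepes/MgCl2 buffer. Enzyme was pre-incubated with compound for 15 min at room temperature. Rate was taken from the 30-min fluorescence change (525/598 nm).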
# FBPA coupling cs: qHTS Assay for Inhibitors of Fructose-1,6-bisphosphate Aldolase from Giardia Lamblia: Coupling assay counterscreen | 290,000 tested, 0.67% active | coupling enzyme system counterscreen, AmpLite Red fluorescence | activity change, negative = inhibition, % at 58.2 µM, hits read low; in the data active = activity change below about -30%
#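 Counterscreen lacking aldolase: glyceraldehyde-3-phosphate coupling-enzyme reagent preincubated 10 min at RT with compound (at 57.5 uM final), then substrate/coupling system with AmpLite Red added; fluorescence read at 525/598 nm after 20 min RT.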
# Numbers without * were called inactive; u = inconclusive; x = no result shown; [ ] = another dose, or the depositor's remark. Unless noted, calls follow the shape of the dose curve; as a rule, active = well fitted curve in the direction sought with a large enough effect; inconclusive = small, poorly fitted or top-dose-only effect, or another doubt; inactive = no such curve, though single readings can be large; an effect the other way counts as inactive or inconclusive. Unless noted, % is scaled to controls: 0 for no effect and ±100 for the full control effect.
SMILES,Tau FP inhib,Tau fluor counter,Tau fibril ThT,Sfp PPTase inh,FBPA coupling cs
COc1ccc(/C=C2\Sc3ccc(C(=O)NCCN4CCCCCC4)cc3N(C)C2=O)cc1,x,x,x,u,0.5
COc1ccc(CC(=O)NNC(=O)c2ccccn2)cc1,x,x,x,22.6%,0.4
CCOC(=O)c1c(C2COc3ccccc3O2)csc1N (stereo not drawn),9.1%,25.1µM*[quencher],u,4.3%,1.2
COc1ccc(-c2nc(=S)[nH][nH]2)cc1,-2.1%,2.4%,-8.2%,u,2.6
CCOC(=O)C1CCCCN1S(=O)(=O)c1csc(C(N)=O)c1 (stereo not drawn),3.7%,3.9%,6.0%,x,x
CC(C)(O)C1CC[C@@]2(C)C3CCC4[C@@]5(C)CCCC(C)(C)C5C(O)C[C@]4(C)[C@]3(C)CC[C@@H]12 (stereo partly drawn),10.5%,-2.2%,-0.3%,19.3%,1.0
CCOc1ccccc1N1CC(c2nc3ccccc3n2CCCOc2ccccc2)CC1=O (stereo not drawn),4.5%,0.6%,-15.8%,x,x
COc1ccc(-c2cn3c4c(sc3n2)CCCC4)cc1,12.8%,-28.5%,u,79.4µM*,-18.0
COc1cc(=O)n(C)c2cc(N(C)C)ccc12,5.3%,0.2%,-16.0%,-15.4%,-31.2*
O=C1CC(c2ccc3c(c2)OCO3)c2cc(O)ccc2O1 (stereo not drawn),0.9%[81.3 µM],-17.3%[81.3 µM],u,89.1µM*,-0.4
O=c1cc(CN2CCOCC2)c2ccc(O)c(O)c2o1,x,x,x,44.7µM*,-17.4
CN(C)CCCN(C(=O)c1cc(-c2cccs2)nc2ccccc12)c1nc2ccc(F)cc2s1,x,x,x,50.1µM*,x
CC(=O)c1cccc(NC(=S)NNC(=O)c2ccc(C)c([N+](=O)[O-])c2)c1,9.5%,u,u,18.6%,2.0
CCOc1ccccc1C(=O)Nc1ccc2nc(N(CC)CC)cc(C)c2c1,-2.5%,-21.9%,u,x,x
O=C(NC(=S)Nc1ccccc1C(=O)O)c1cncc(Br)c1,x,x,x,10µM*,3.2
S=c1nc(Cc2ccccc2)[nH]c2ccccc12,x,x,x,28.6%,-0.3
CN(C)c1ncc2nc(-c3cc(F)cc(F)c3)c(=O)n(CCc3ccccc3)c2n1,x,x,x,-19.0%,-1.5
CCOC(=O)c1cccc(NS(=O)(=O)c2ccc3[nH]c4c(c3c2)CCCC4)c1,-2.1%,10µM*[quencher],-1.1%,x,x
COc1ccc(C2=CSC3=NNC4(CCCCC4)NN23)cc1,0.2%,-26.2%,22.4µM*,-23.5%,2.5
O=C(CSc1nc(-c2ccccc2)[nH]c1-c1ccc(F)cc1)NC1CCCC1,11.3%,28.2µM*[quencher],-14.4%,x,x
CC(C)c1ccc(C2C3CSCC=C3C(C#N)=C(N)C2(C#N)C#N)cc1 (stereo not drawn),-9.2%,-21.9%,u,-5.7%,-1.6
O=C(NCc1cccc(F)c1)c1ccc2nc(N3CCCCC3)sc2c1,-5.0%,-5.6%,-1.0%,x,x
COc1ccccc1[C@H]1C(c2ccccc2)=NN(c2ccccc2)[C@@H]1CO,15.5%[81.3 µM],31.6µM*[quencher],u,31.6%,-3.1
COc1ccccc1N=Cc1nc(-c2ccccc2)oc1OC(C)=O,u,u,25.1µM*,-9.7%,-6.6
N=C1/C(=C\c2ccc(SCc3ccccc3)o2)C(=O)N=C2SC(CC(=O)N3CCOCC3)=NN12,7.0%,-11.0%,14.1µM*,-21.3%,10.5
SMILES,Tau FP inhib,Tau fluor counter,Tau fibril ThT,Sfp PPTase inh,FBPA coupling cs
COC(=O)c1ccc(C(=O)O)nc1,0.4%,-0.6%,-0.2%,79.4µM*,4.3
CCOC(=O)c1ccc(NC(=S)N2CCCC(C(=O)OCC)C2)cc1 (stereo not drawn),0.0%,-8.4%,-9.0%,-1.5%,-0.4
C=C1CCN(C(CC(C)C)C(=O)Nc2ccc(OC)cc2)S(=O)(=O)c2ccccc21 (stereo not drawn),x,x,x,-4.6%,-4.5
N#Cc1cc(-c2ccccc2)nn1-c1ccccc1,u,u,u,17.8µM*,-41.0*
COc1ccc(-c2nc3ccccc3nc2-c2ccc(OC)c(OC)c2)cc1OC,x,x,x,4.6%,0.3
COc1ccc(CNc2nc(-c3ccccc3)nn2S(=O)(=O)c2ccccc2)cc1,u,-19.6%,3.0%,x,x
Cc1cc(C)cc(N(C)S(=O)(=O)c2nnc(NC(=O)COc3ccc(Cl)cc3)s2)c1,14.8%,-2.8%,0.4%,x,x
CCOc1cc(CN2CCN(c3ccc(C(C)=O)cc3)CC2)ccc1OC,3.4%,-21.6%,u,79.4µM*,1.5
NC(Cc1ccc(O)c([N+](=O)[O-])c1)C(=O)O (stereo not drawn),7.6%,2.7%,3.1%,u,1.6
Cc1ccc(NC(=O)CSc2nc3ccccc3c3nc(CCn4c(C)nc5ccccc54)nn23)cc1F,-4.6%,8.8%,1.0%,x,x
Oc1ccccc1-c1nc(/C=C/c2ccccc2Cl)nn1-c1ccccc1,u,u,-9.8%,x,x
CCCn1c(N)c(C(=S)NC(=O)C2CC2)c(=O)n(C)c1=O,2.7%,-0.5%,-10.5%,50.1µM*,-8.9
COc1cc(-c2cc(C(=O)Nc3ccc(S(N)(=O)=O)cc3)c3ccccc3n2)cc(OC)c1OC,x,x,x,15.3%,-1.2
O=C(COc1ccccc1)Nc1cccc(-c2nc3cc4ccccc4cc3[nH]2)c1,u,15.8µM*[quencher],u,14.2%,-4.8
Cc1cc(C)cc(NC(=O)c2ccc3c(O)c(S(=O)(=O)c4ccccc4)c(=O)[nH]c3c2)c1,-5.6%,3.8%,9.0%,x,x
CCOc1cc(/C=C2\N=C(SCC)SC2=O)cc([N+](=O)[O-])c1OC(C)=O,-10.0%,u,3.98µM*,u,-2.1
COc1ccc(-c2cc(=O)n(-c3nc4ccccc4[nH]3)[nH]2)cc1,-17.4%,u,31.6µM*,2.2%,-5.3
O=C(CCC(=O)Nc1ccccc1)N/N=C/c1ccncc1,-8.3%,-10.0%,u,u,5.6
COc1ccc(OC)c(N(CC(=O)NCc2ccccc2)S(=O)(=O)c2ccccc2)c1,-2.5%,-12.8%,-3.9%,x,x
CCN(CC)c1ccc(NC(=O)c2ccc3c(c2)c(C)c(C)n3C)cc1,12.1%,u,3.98µM*,-11.0%,0.2
